Screening data deposited in PubChem BioAssay by National Center for Advancing Translational Sciences (NCATS).
ALDH1A1 block = qHTS Assay for Inhibitors of Aldehyde Dehydrogenase 1 (ALDH1A1). Potency, µM (series often up to 75.3 µM), without a hit: top-dose activity, negative = inhibition, actives largely listed as inhibitors. Aldehyde dehydrogenase 1A1 (Homo sapiens), P00352. AID 1030, 2008. 220,000 tested, 7.3% active. Purified ALDH1A1, NADH fluorescence, propionaldehyde substrate;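 note: plate controls were no enzyme wells and a reference inhibitor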
HTT ATP protect = qHTS Multiplex Assay to Identify Dual Action Probes in a Cell Model of Huntington: Cytoprotection (ATP); PC12 HTT-Q103 induced, cytoprotection, ATP luminescence, 40 h; Potency, µM (top dose mostly 56.4 µM), without a hit: cytoprotection (ATP increase), most hits filed as activators; 230,000 tested, 0.14% active; active = well fitted curve in the direction sought with a large enough effect; inconclusive = small, poorly fitted or top-dose-only effect, or another doubt; inactive = no such curve, though single readings can be large; an effect the other way counts as inactive or inconclusive; note: % of control where 0% means no effect; nearly all actives have a fitted effect of over 45% in size
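Readout: ATPlite luminescence (ATP level). Model: stable PC12, inducible Htt exon1 Q103-GFP. Inducer: tebufenozide, 100 nM final. Compounds: dose series. No G418 in medium.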
KDM4E inh = qHTS Assay for Inhibitors of Human Jumonji Domain Containing 2E (JMJD2E). 230,000 tested, 1.6% active. JMJD2E catalytic domain, FDH-coupled NADH fluorescence (FDH is formaldehyde dehydrogenase). Potency, µM (doses to about 57.1 µM), for the others: at the highest dose activity change, negative = inhibition, actives largely listed as inhibitors. Lysine-specific demethylase 4E (Homo sapiens), B2RXH2. AID 2147, 2009;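 note: 0% = wells with enzyme and -100% = buffer wells without enzyme; nearly all actives have a fitted effect of over 50% in size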
Target sequence (B2RXH2 1-337 limits assumed): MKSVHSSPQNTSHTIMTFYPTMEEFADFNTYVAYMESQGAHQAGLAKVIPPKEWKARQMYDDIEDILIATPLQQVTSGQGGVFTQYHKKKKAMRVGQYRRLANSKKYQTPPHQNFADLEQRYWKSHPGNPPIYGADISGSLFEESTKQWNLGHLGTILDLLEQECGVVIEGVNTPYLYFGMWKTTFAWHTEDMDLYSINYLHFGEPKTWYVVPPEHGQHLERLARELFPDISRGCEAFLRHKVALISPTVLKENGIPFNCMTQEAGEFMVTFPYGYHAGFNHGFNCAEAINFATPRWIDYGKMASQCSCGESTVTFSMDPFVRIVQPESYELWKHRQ
HttQ103 aggreg = qHTS Multiplex Assay to Identify Dual Action Probes in a Cell Model of Huntington: Aggregate Formation (GFP); PC12 HttQ103-GFP aggregates, Acumen cytometry, 40 h; Potency, µM (top dose mostly 46.1 µM), for the others: at the highest dose activity change, negative = inhibition, usual class: inhibitors; 220,000 tested, 1.1% active; active = well fitted curve in the direction sought with a large enough effect; inconclusive = small, poorly fitted or top-dose-only effect, or another doubt; inactive = no such curve, though single readings can be large; an effect the other way counts as inactive or inconclusive; note: % is set by controls: 0 for no effect and ±100 for the full control effect; nearly all actives have a fitted effect of over 60% in size
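Huntingtin Q103 exon 1–GFP aggregates in induced PC12 cells (100 nM tebufenozide) were quantified by cytometry from lysates, with compounds dosed in titration.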
HPGD inh = qHTS Assay for Inhibitors of HPGD (15-Hydroxyprostaglandin Dehydrogenase). 15-hydroxyprostaglandin dehydrogenase [NAD(+)] (Homo sapiens), P15428. purified HPGD, NADH fluorescence kinetic, PGE2 substrate. Potency, µM, for the others: top-dose activity change, negative = inhibition, actives largely listed as inhibitors. 150,000 tested, 4.3% active. AID 894, 2007; note: % is set by controls: 0 for no effect and ±100 for the full control effect
Target sequence (P15428 whole entry, looked up): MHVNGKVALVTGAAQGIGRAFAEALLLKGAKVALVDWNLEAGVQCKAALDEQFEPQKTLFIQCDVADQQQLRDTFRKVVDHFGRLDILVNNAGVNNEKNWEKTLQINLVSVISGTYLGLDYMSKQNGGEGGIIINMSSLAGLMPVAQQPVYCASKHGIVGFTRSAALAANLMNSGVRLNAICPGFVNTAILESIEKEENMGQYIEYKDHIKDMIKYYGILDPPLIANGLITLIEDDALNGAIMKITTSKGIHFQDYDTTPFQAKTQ
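NADH formation kinetics: reaction with 30 uM PGE2 and 1 mM NAD+ (final), 20 nM enzyme, Tris-HCl pH 8 with Tween 20, after 15 min compound preincubation at room temperature. Fluorescence change, last versus first of five reads.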
LMNA splice mod = qHTS Assay for Modulators of Lamin A Splicing; HeLa LMNA splicing GFP/RFP minigene ratio, 48 h; Potency, µM (highest dose often 46.1 µM), inactives show at the top dose ratio change, negative = inhibition, usual class: inhibitors; 200,000 tested, 0.01% active; AID 1487, 2009; active = well fitted inhibition curve with a large enough effect in the signal ratio, with a control signal flat, not every such curve was filed as active; inconclusive = small, poorly fitted or top-dose-only effect, or effect the other way, or a change in a side signal; the % refers to the signal ratio; note: % is set by controls: 0 for no effect and ±100 for the full control effect
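S3 HeLa stable clones carrying a lamin A-EGFP splicing minigene plus DsRed2 were seeded at 600 cells/well in Opti-MEM with 2% FBS, pin-dosed and incubated 48 h at 37°C. Acumen cytometry (488 nm) gave the GFP/RFP total-intensity ratio.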
An asterisk follows results filed as active; [ ] = remark or other dose. An excerpt weighted towards active compounds, which were near 9.2% of everything screened. Unless noted, calls come from the whole dose curve; as a rule, active = well fitted inhibition curve with a large enough effect (not every such curve was filed as active); inconclusive = small, poorly fitted or top-dose-only effect, or another doubt; inactive = no such curve, though single readings can be large or run the other way. Potency is the fitted concentration of half-maximal effect.

Screening Cc1ccc(N=Cc2cc(Cc3ccccc3Cl)cc([N+](=O)[O-])c2O)c(O)c1 returned ALDH1A1 block 11µM*, HTT ATP protect inconclusive, KDM4E inh 18µM* and HttQ103 aggreg inconclusive.
O=C(NC(=S)Nc1ccccc1[N+](=O)[O-])c1ccccc1 was read as HTT ATP protect -2%[10 µM], KDM4E inh 0% and HttQ103 aggreg -2%[9.22 µM].
`N[C@@H](Cc1ncccn1)C(=O)O` gave ALDH1A1 block -12%[13.5 µM], HTT ATP protect -5%[10 µM] and HPGD inh -4%.
Screening CC1CCCN(C(c2cccs2)c2nnnn2Cc2ccccc2)C1 (configuration not stated) returned ALDH1A1 block 3.2µM*, HTT ATP protect -15%, KDM4E inh -9%, HttQ103 aggreg 2%[9.22 µM], HPGD inh -18% and LMNA splice mod 14%.
Screening Cc1csc2nc(-c3cccc(NC(=O)c4ccc(S(N)(=O)=O)cc4)c3)cn12 returned LMNA splice mod -7%[46 µM].
Screening COc1ccccc1C(=O)C1CCCN(C(=O)c2cc(CC(C)C)nc(C)n2)C1 (configuration not stated) returned ALDH1A1 block -5%, HTT ATP protect -10%[10 µM], KDM4E inh -10%, HttQ103 aggreg -16%[9.22 µM] and LMNA splice mod 7%[46 µM].
For CCCSc1nnc(-c2cnn(-c3ccccc3)c2-n2cccc2)n1C the results were ALDH1A1 block inconclusive, HTT ATP protect -12%, KDM4E inh -4%, HttQ103 aggreg inconclusive, HPGD inh 18µM* and LMNA splice mod 20%.
CN(C(=O)c1ccc(-c2nn(C)c(=O)c3ccccc23)cc1)c1ccccc1 was read as ALDH1A1 block -4%, HTT ATP protect -1%[10 µM], KDM4E inh 4%, HttQ103 aggreg inconclusive, HPGD inh 7.9µM* and LMNA splice mod 1%.
For CC(=O)Nc1cc(CN2CCCCC2)c(O)c2ncccc12 the results were ALDH1A1 block 9%[13.5 µM], HTT ATP protect -5%[10 µM] and HPGD inh -10%.
Cc1cccn2c(=O)c(/C=C(\C#N)C(=O)NCc3ccco3)c(N3CCCCC3)nc12 was read as ALDH1A1 block 14µM*, HTT ATP protect -9%[10 µM], KDM4E inh inconclusive, HttQ103 aggreg 10%, HPGD inh 32µM* and LMNA splice mod -8%.
O=C(CC1(O)C(=O)Nc2ccccc21)c1cccc(Br)c1 (configuration not stated) was read as ALDH1A1 block -5%, KDM4E inh 5%, HttQ103 aggreg 13%, HPGD inh -10% and LMNA splice mod 7%.
For Cc1onc(-c2c(F)cccc2Cl)c1C(=O)OCC(=O)c1c(N)n(C)c(=O)n(C)c1=O the results were ALDH1A1 block -6%, HTT ATP protect -50%, KDM4E inh 7%, HttQ103 aggreg -1% and LMNA splice mod inconclusive.
C=CC(=O)CC was read as ALDH1A1 block 2µM*, HTT ATP protect 5% and HPGD inh -2%.
N#CCC(CNc1ncc(C(F)(F)F)cc1Cl)OC(=O)c1cccc(C(F)(F)F)c1 (configuration not stated) was read as ALDH1A1 block -10%, HTT ATP protect -8%[10 µM], KDM4E inh -3%, HttQ103 aggreg -11%, HPGD inh inconclusive and LMNA splice mod -10%.
Screening O=[N+]([O-])c1ccc2c(c1)[nH]c(=S)n2-c1ccccc1 returned ALDH1A1 block 4µM*, HTT ATP protect -37%, KDM4E inh 6% and HttQ103 aggreg 14%.
For Nc1ccc(C(=O)OCC(=O)Nc2ccc([N+](=O)[O-])cc2C(F)(F)F)cc1 the results were ALDH1A1 block 0%, HTT ATP protect 37%[10 µM], KDM4E inh -3%, HttQ103 aggreg -28%, HPGD inh -8% and LMNA splice mod 2%.
`O=C(CCN1CCC(c2ccccc2)C1)c1ccc2c(c1)OCCO2` (configuration not stated) gave ALDH1A1 block 0.11µM*, HTT ATP protect -86%, KDM4E inh 18µM*, HttQ103 aggreg inconclusive, HPGD inh -14% and LMNA splice mod inconclusive.
Screening Cc1ccccc1OCC(=O)OCc1cc(=O)n2nc(C3CC3)sc2n1 returned LMNA splice mod 2%[46 µM].
For CCCN(CCC)S(=O)(=O)c1ccc2c(c1)CCCN2C(C)=O the results were ALDH1A1 block 5µM*, HTT ATP protect -18%, KDM4E inh 3%, HttQ103 aggreg -17%, HPGD inh -9% and LMNA splice mod inconclusive.
For CN(C)C(=O)COc1ccc(Oc2ccccc2)cc1 the results were ALDH1A1 block -3%, HTT ATP protect -21%, KDM4E inh -8%, HttQ103 aggreg 5% and LMNA splice mod 10%[46 µM].
For Cc1noc(C)c1-c1nc(N(C)C)c2ccccc2n1 the results were ALDH1A1 block inconclusive, HTT ATP protect -6% and LMNA splice mod -3%.
For CCCCc1n[nH]c2c1/C(=N/O)CC(c1ccccc1)C2 (configuration not stated) the results were ALDH1A1 block -2%, HTT ATP protect -29%[10 µM], KDM4E inh 7%, HttQ103 aggreg inconclusive, HPGD inh 2.5µM* and LMNA splice mod inconclusive.
For O=C(NCc1ccncc1)C12CC3CC(CC(C3)C1)C2 the results were ALDH1A1 block inconclusive, HTT ATP protect -12%, KDM4E inh 3%, HttQ103 aggreg 19%, HPGD inh -18% and LMNA splice mod -5%.
Screening O=C(CSc1nc2ccccc2[nH]1)N/N=C/C=C/c1ccccc1[N+](=O)[O-] returned ALDH1A1 block 4.5µM*, HTT ATP protect 18%[10 µM], KDM4E inh -6%, HttQ103 aggreg inconclusive, HPGD inh -10% and LMNA splice mod -11%.
`CCCN1C(=O)/C(=C/c2ccc(C)o2)SC1=Nc1ccc(OCC)cc1` gave ALDH1A1 block 7.9µM*, HTT ATP protect 1%, KDM4E inh -16%, HttQ103 aggreg 28%, HPGD inh -11% and LMNA splice mod 0%.
Cc1ccc(S(=O)(=O)NCCCCCC(=O)Nc2ccccn2)cc1 was read as ALDH1A1 block 22µM*, HTT ATP protect 6%, KDM4E inh 5%, HttQ103 aggreg -10%, HPGD inh -3% and LMNA splice mod -12%.
